For 94 compounds, inhibition results are on record in PubChem BioAssay AID2732 (Emory University Molecular Libraries Screening Center, 2010).

The campaign covered roughly 220,000 compounds. About 8,200 (3.7%) were called active. What follows is part of a selection rich in actives, with near analogues and random picks from the rest. Unmarked numbers belong to inactive results.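 Rule for the calls: active = compounds that reduced the stress-induced luciferase reporter signal by more than about 70% of percent inhibition (limit read from the data); inactive = the rest.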

The nature of the experiment: inhibitors of CHOP promoter induction, primary screen, cell-based, unfolded protein response, luciferase reporter (AID 2732).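 Note: 0% = tunicamycin plus vehicle and 100% = wells without tunicamycin.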 The following applies: CHO-K1 CHOP-promoter luciferase, tunicamycin-induced, 15-18 h; at 10 µM; hits give high values. Background: Reporter assays use an easily measured gene product as a stand-in for the process of interest.
In general, inhibition refers to the relative decrease from the control value, in per cent. In the case of `Cc1nc(COc2cccc(Cl)c2)sc1C(=O)/C=C/N(C)C`, the inhibition was -1.3%. Take `C#CCNc1nc(C(C)C)nc2c1nnn2Cc1ccccc1F`: the inhibition was 89.8% (active). For `CC(C)Cc1nc(Cl)c(C#N)c2c1CCC2`, the inhibition is 17.9%.

On to `Cc1ccc(-n2cnc3ncnc(-c4ccccc4)c32)cc1`, for which the inhibition is -3.5%.

For `C/C=C(/C)C(=O)OC1Cc2c(ccc3ccc(=O)oc23)OC1(C)C` (centres undefined), the inhibition is 74.3% (active).

On to `CC1=NNC(=O)C1CCC(=O)N/N=C(\C)c1ccc(Cl)cc1` (centres undefined), for which the inhibition was 5.21%. Consider `CCOC(=O)c1cc(Sc2ccccc2N)cc(C(=O)OCC)n1`, for which the inhibition was 15.6%. Regarding `CCc1ccc2nc(Nc3ncc(C(C)=O)c(C)n3)nc(C)c2c1`, the inhibition was 1.13%. Regarding `CN(C)S(=O)(=O)c1ccc(NC(=O)COC(=O)Cn2[nH]c(=O)c3ccccc3c2=O)cc1`, the inhibition is 0.58%.

Turning to `CNC(=O)C(NC(=O)c1ccccc1)=C(C)C`, the inhibition is 1.37%. Then `O=C(/C=C/c1ccc(Cl)cc1)N1CCN(c2ccccc2[N+](=O)[O-])CC1`, with 32.3%; and `CCOC(=O)c1c(N)nn(C(=O)c2ccccc2)c1-c1ccccc1`, with 72.5% (active).

As for `Nc1nc(SC23CC4CC(CC(C4)C2)C3)ns1`, the inhibition is 11.6%. Take `COc1ccccc1N(CC(=O)Nc1ccc(C(F)(F)F)cc1)S(C)(=O)=O`: the inhibition was 12.5%. Consider `Clc1cccc(CN2COc3c(cc(Cl)c4cccnc34)C2)c1`, for which the inhibition was 108% (active). In the case of `CCC(=O)/C(=C(/O)c1ccccc1)c1nc2ccccc2[nH]1` it was -37.6%.

As for `Cc1cc(SCC(=O)c2ccccc2)nc(SCC(=O)c2ccccc2)n1`, the inhibition was 15.9%. As to `O=C(Oc1ccccc1)c1ccc2nccnc2c1`, the inhibition was -6.68%. `CCOC(=O)C1=C(C)Nc2nc3ccccc3n2C1c1cccs1` (centres undefined): the inhibition is 18%. In the case of `Cn1c(=O)c2c(-c3cccc(Br)c3)c(C#N)c(N)nc2n(C)c1=O`, the inhibition is 3.49%. Regarding `COc1ccc(/C=N/NS(=O)(=O)c2ccc(NC(C)=O)cc2)cc1`, the inhibition was 1.32%. Then `CC1(C)CC2CC(C)(CN2c2ncnc3ccc(Br)cc23)C1` (centres undefined), with 70.5% (active). On to `O=C(Cn1cnc2c(nnn2Cc2ccc(F)cc2)c1=O)NCc1ccc2c(c1)OCO2`, for which the inhibition is 37.3%. As for `O=[N+]([O-])c1cc(Cl)cc(/C=N/NC(=S)Nc2cc(S(=O)(=O)N3CCOCC3)ccc2Cl)c1O`, the inhibition was 24.1%.

As for `CNc1ccc([N+](=O)[O-])cc1C(=O)O`, the inhibition was -14.2%.

`CCCc1ccc(C(=O)[C@@H]2[C@@H](C(C)=O)N3c4ccc(F)cc4C=C[C@@H]3[C@@]23C(=O)Nc2ccccc23)cc1`: the inhibition was 72.2% (active). With `CN(C)C(=S)Nc1ccc(Br)cc1Cl`, the inhibition is -7.26%. In the case of `CCOc1ccc(-n2cnc3c(=O)[nH]c(N)nc32)cc1` it was 8.78%; in that of `COc1c(N2CCN(C(=S)Nc3ccccc3F)C(C)C2)c(F)cc2c(=O)c(C(=O)O)cn(C3CC3)c12` (centres undefined), 2.97%; in that of `CCn1c(=O)c(=O)n(CC)c2cc(S(=O)(=O)N3CCc4ccccc43)ccc21`, 35%. Consider `N=C(N)SCc1cccc2ccccc12`, for which the inhibition is 35.6%. In the case of `Cc1cc(C)cc(NC(=O)NC2CCN(CC(=O)Nc3cccc(Cl)c3C)CC2)c1` it was 14.5%. In the case of `CCN1CCN(C(c2cccnc2)c2cc(Cl)c3cccnc3c2O)CC1` (centres undefined) it was -101%; in that of `CCOC(=O)C1=C(C)N=c2s/c(=C\C(=O)OC)c(=O)n2C1c1ccc(OC)cc1` (centres undefined), 89.2% (active). For `C[C@H](NC(=O)OC(C)(C)C)c1nnc(SCC(N)=O)o1`, the inhibition was 26.6%. As to `CCOC(=O)c1nnn2c1nc(N1CCN(c3ccccc3)CC1)c1ccccc12`, the inhibition is 4.43%. Turning to `O=C(Nc1ccccc1)N1CCN(C2c3ccccc3-c3ccccc32)CC1`, the inhibition was 12.3%. In the case of `COc1cccc(C2c3[nH]c4ccccc4c3CCN2Cc2cccc(C)n2)c1` (centres undefined), the inhibition is 8.45%. `N#C/C(=C\c1ccc(-c2cccc([N+](=O)[O-])c2)o1)C(=O)NCCN1CCOCC1`: the inhibition is 27.9%. In the case of `c1ccc(CC2CCN(c3nc4ccccc4n4cnnc34)CC2)cc1` it was 76.1% (active); in that of `Cc1ccsc1/C=N/Nc1ccc(Cl)nn1`, 65.5%; in that of `O=C(NC1CC1)c1cccc(Br)c1`, 20.9%. In the case of `CCCc1ccc(OCc2ccc(C(=O)N/N=C/c3cccc([N+](=O)[O-])c3)o2)c(OC)c1` it was 85.8% (active); in that of `O=C(c1ccc(CSc2ccccc2)cc1)N1CCCCCC1`, 23.8%; in that of `COCC(=O)N=Nc1c(O)[nH]c2ccccc12`, -14.7%. Then `CCCCSc1nnc2c(n1)OC=Nc1ccccc1-2`, with -26.6%; and `Cc1cc(=O)[nH]c(N/N=C/c2ccc3c(c2)OCCO3)n1`, with -1.69%; and `CN(C)NC(=O)c1csnc1-c1c(Cl)cccc1Cl`, with -5.93%. With `Cc1nc(SCC(=O)Nc2cc(C)on2)c2c3c(sc2n1)CCCC3`, the inhibition is 97.7% (active). With `Nc1scc[n+]1Cc1cccc2cccnc12`, the inhibition is 12%. As to `Cc1cnc(NC(=O)Cn2cnc3c2c(=O)n(C)c(=O)n3C)s1`, the inhibition is -10.1%.

For `O=C(Nc1cccc2c1N(C(=O)c1ccco1)CCC2)c1ccco1`, the inhibition is -8%. In the case of `O=C(COc1ccc(/C=N/NC(=O)c2ccc(O)cc2)cc1)Nc1ccc([N+](=O)[O-])cc1` it was 0.44%.

On to `CCC1=NN2C(=N)/C(=C/c3cc(C)n(-c4ccccc4)c3C)C(=O)N=C2S1`, for which the inhibition is -8.4%. With `COc1ccc(S(=O)(=O)Nc2c(C)n(C)n(-c3ccccc3)c2=O)cc1`, the inhibition was -21.7%.

Regarding `Cc1nc(Cl)c(C#N)c2c1CCCC2`, the inhibition is 18.3%.

For the compound `O=c1[nH]c(CSc2ccccc2)nc2c1oc1ccccc12`, the inhibition was -3.37%. As for `O=C(NC(Nc1nc2ccc([N+](=O)[O-])cc2s1)(C(F)(F)F)C(F)(F)F)c1ccccc1`, the inhibition is 106% (active).

In the case of `O=C(NCCN1CCOCC1)c1ccc2c(c1)N(Cc1ccc(Cl)cc1)CCS2`, the inhibition is 15%. Then `CC(C)n1cnc2c(Nc3cccc(Cl)c3)nc(N(CCO)CCCO)nc21`, with 61.8%; and `N#CC(C(=O)c1ccc(S(=O)(=O)N2CCCCCC2)cc1)c1nc2ccccc2[nH]1` (centres undefined), with 101% (active). On to `COc1ccccc1-c1c(C#N)c(N)nc2c1CCC2`, for which the inhibition is -1.63%.

Consider `CCNc1nc(NCC)nc(N/N=C/c2ccc(O)c(OC)c2)n1`, for which the inhibition was -5.61%. As for `Fc1ccc(N2CCN(Cc3cnc(Oc4ccc(Br)cc4)s3)CC2)cc1`, the inhibition was 21%. Consider `Cc1ccc(O)c(NC(=O)COc2cc(C)ccc2C)c1`, for which the inhibition is 5.05%. With `Cc1cc(N2CCN(c3ccccc3)CC2)nc(N2CCOCC2)n1`, the inhibition was 12%. For the compound `O=C(O)COc1ccc(-c2nccc(-c3cccs3)n2)cc1`, the inhibition is 73.8% (active). In the case of `Cc1nc(NCc2ccccc2)c(C(N)=O)c2c1COC(C)(C)C2`, the inhibition is -8.11%.

On to `O=C(Nc1nnc(SCc2c(Cl)cccc2Cl)s1)C1CCCO1` (centres undefined), for which the inhibition is 18.8%.

Take `N/C(=N\S(=O)(=O)c1cc(C(F)(F)F)cc(C(F)(F)F)c1)c1cccs1`: the inhibition was 34.7%. In the case of `CCCCOc1ccc(-c2ncc(C(=O)OCC)c(N)n2)cc1`, the inhibition is 87.4% (active). With `CC(=O)c1ccc(S(=O)(=O)N2CCN(C(=O)/C=C/c3ccc4ccccc4n3)CC2)cc1`, the inhibition was 60%. In the case of `CCn1c2ccccc2c2cc(NC(=O)CNC)ccc21` it was 5.95%; in that of `Cc1ccc(Cl)c(OCC(=O)NN2CCN(C)CC2)c1`, 5.66%; in that of `O=C(Nc1sc2c(c1-c1nc3ccccc3[nH]1)CCCC2)C1CC1`, 80.4% (active). For `Cc1ccc(SCC(=O)Nc2ncc(C)s2)cc1`, the inhibition is 4.03%. For the compound `CCc1nnc(NC(=O)c2cccc(S(=O)(=O)N(C)c3ccc(OC)cc3)c2)s1`, the inhibition is 28.5%.

Take `Cc1sc2nc(COC(=O)C(NC(=O)c3ccc(Cl)cc3Cl)C(C)C)[nH]c(=O)c2c1C` (centres undefined): the inhibition is 95.4% (active). Take `S=C(NCCc1ccccc1)Nc1ccccc1`: the inhibition is -23.1%.

Turning to `CCc1nc(C)ccc1OCC(=O)N(CC)CC`, the inhibition is 18.9%. As to `O=C(COC(=O)/C=C/c1ccc2c(c1)OCO2)NC1CCS(=O)(=O)C1` (centres undefined), the inhibition was 17.7%.

In the case of `Cc1nc2ccccc2nc1N/N=C/c1ccc(O)cc1O`, the inhibition was 74.5% (active). On to `Cc1ccc2nc(-c3ccccc3)cc(C(=O)O)c2c1`, for which the inhibition is -1.51%. For `Cc1ccc(-n2nc(C)c(/C=N/NC(=O)c3cccs3)c2Cl)cc1`, the inhibition was 99.7% (active).

For `CCC(C)(C)NC(=O)C(c1ccc(O)cc1)N(C(=O)Cn1nnc2ccccc21)c1ccc(NC(C)=O)cc1` (centres undefined), the inhibition was 4.95%. As for `Cc1nc2ccccc2cc1OCc1ccc(F)cc1`, the inhibition is 74.8% (active). In the case of `Cc1cccc(N=C2NC(=O)/C(=C/c3cn(C)c4ccccc34)S2)c1` it was 14%.

For `O=C(CCCN1C(=O)/C(=C\c2ccccc2)SC1=S)Nc1ccccc1O`, the inhibition was 27%. Then `COC(=O)/C=C(\Oc1ccccc1)C1(O)CCCCC1`, with 7.27%; and `COc1ccc2nc(/N=C(\N)NC(=O)Nc3ccccc3)nc(C)c2c1`, with 29.8%; and `COc1ccc(C)cc1NC(=O)C(OC(=O)c1cccc(S(=O)(=O)N(C)c2ccccc2)c1)c1ccccc1` (centres undefined), with -0.27%. Then `C=CCn1c(-c2ccc(Cl)cc2)ccc(C#N)c1=O`, with 82.2% (active); and `O=C(CSc1ccc(/C=N/NC(=O)c2cccc(F)c2)o1)Nc1ccccc1`, with -10.9%. For the compound `CC(N=Cc1nc(-c2ccccc2)oc1O)c1ccccc1` (centres undefined), the inhibition is 28.4%.
